# Compounds with a hit are over-represented: about 21% of the library has one in this group of screens.
# Shiga inhibitor: blocks Shiga toxin action in Vero cells | Vero cells, Shiga toxin protein synthesis inhibition reporter | 290,000 compounds, 9.2% hits | inhibition, % at 38.7 µM; in the data active = inhibition mostly above about 28%, no sharp cut-off; inactive = mostly below about 43%
# Pf growth 96h: inhibits malaria parasite growth, 96 h | Potency, µM (titrated, usually from 28.7 µM), hits mostly inhibitors | 320,000 compounds, 6.9% hits | P. falciparum luciferase reporter growth, 96 h
#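 Compounds incubated with erythrocytes infected by luciferase-expressing P. falciparum (2% hematocrit, 0.05% parasitemia final) for 96 hours, 37 C in 5% CO2. Growth inhibition scored as decreased luciferase luminescence.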
# NS1 inh: blocks influenza NS1 protein function; Potency, µM (highest dose often 46.1 µM); 270,000 compounds, 0.4% hits; AID 2326; calls by dose curve; note: actives are rising curves; nearly all actives have a fitted effect of over 50% in size
#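 A cell-based growth assay was used: compounds that relieve NS1-induced slow growth of budding yeast raise OD600. Assay medium was yeast nitrogen base with ammonium sulphate and -URA supplement, pH 6.0, with 2% galactose.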
# Pf growth 48h: inhibits P. falciparum growth in the first generation, 48 h; Potency, µM (top dose mostly 28.7 µM), usual class: inhibitors; P. falciparum luciferase growth in erythrocytes, 48 h; AID 504832; 310,000 compounds, 5.9% hits
#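 Luciferase-expressing P. falciparum in infected erythrocytes (2% hematocrit, 0.1% parasitemia final) in RPMI 1640/0.5% Albumax were exposed to compound for 48 hours at 37 C, 5% CO2; growth read as luminescence.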
# CHX counter: counter-screen for Shiga toxin inhibitors: cycloheximide protein synthesis inhibition; cell reporter, cycloheximide protein synthesis inhibition counterscreen; max response, %; 300,000 compounds, 12% hits; AID 2314; in the data active = max response mostly above about 13%, no sharp cut-off; inactive = mostly below about 14%; note: read at 38.3 µM for the half of the compounds with a filed dose
# Hits are given with their value; n = inactive; u = inconclusive; x = no result given. Unless noted, calls come from the whole dose curve; as a rule, active = well fitted inhibition curve with a large enough effect; inconclusive = small, poorly fitted or top-dose-only effect, or another doubt; inactive = no such curve, though single readings can be large or run the other way.
SMILES,Shiga inhibitor,Pf growth 96h,NS1 inh,Pf growth 48h,CHX counter
COc1ccc(C(=O)Nc2ccc(NC(=O)c3cnccn3)cn2)cc1,n,n,n,n,n
Cc1ccc(/C=N/NC(=S)NCCc2ccccc2)s1,n,u,x,11.7µM,n
CN(c1ccc(C(=O)Nc2ccccn2)cc1)S(=O)(=O)c1ccccc1,90,u,n,n,32
CCC(C)(C)NC(=O)CCCSc1nc2ccccc2s1,118.1,n,x,n,60.6
COCC(C)NC(=O)CCS(=O)(=O)c1nc(-c2ccc(OC)cc2)cc(C(F)(F)F)n1 (configuration not stated),n,9.3µM,n,n,n
Cc1ccccc1/C(N)=N/OC(=O)c1ccc(F)cc1,107,u,n,n,47
CNC(=O)n1cc(C)c(-c2cccs2)n1,n,n,n,n,n
COc1ccc(C2=C(C=Nc3c(C)n(C)n(-c4ccccc4)c3=O)C(c3ccccc3C)c3ccccc3O2)cc1OC (configuration not stated),n,x,u,0.329µM,n
COCCn1c(C)cc(C(=O)COC(=O)C23CC4CC(CC(O)(C4)C2)C3)c1C,57,n,n,n,38
Cc1ccsc1/C=N/NC(=O)C1CC(=O)N(c2ccccc2)C1 (configuration not stated),n,n,n,n,n
O=C(N=C1c2ccccc2CN1c1ccc(F)cc1)c1ccc(Cl)nc1,n,n,n,n,24
Cc1cccn2c(=O)c3cc(C(=O)N4CCc5ccccc5C4)n(C)c3nc12,x,x,n,x,x
CCOc1ccccc1N(C)C(=O)CCS(=O)(=O)c1ccc2c(c1)NC(=O)C(C)S2 (configuration not stated),n,n,n,u,n
O=C(CC1CCCC1)Nc1cccc(Br)c1,56,n,n,n,17
COc1cccc(-n2nnnc2SCC(=O)Nc2ccc(OC)cc2OC)c1,n,n,n,n,n
COc1ccc(OCC(=O)N2CCN(c3nnc(-c4ccccc4)c4ccccc34)CC2)cc1,n,1.9µM,n,u,n
C/C(=N\NC(=O)c1c(C)nc2ccccn12)c1ccco1,42,n,x,n,32
Cc1nc(Cl)c(C#N)cc1-c1ccccc1,n,n,n,n,n
Cc1ccc(/C=C/C2=NN(C)C(=O)CC2)cc1,62.7,n,x,n,26.7
CN(C)C(CNC(=O)c1ccc(C2SCCS2)cc1)c1ccccc1 (configuration not stated),55,n,n,u,35
CCCCNC(=O)c1cccc(S(=O)(=O)N2CC3(C)CC2CC(C)(C)C3)c1 (configuration not stated),x,11.7µM,x,u,x
COc1ccc(C(=O)NCC(=O)N2CC=C(c3ccccc3)CC2)cc1OC,x,n,x,u,x
COc1ccc(-n2c(C)nn(C)c2=O)cc1,n,u,n,n,n
CCCNc1cc(C)c(C#N)c2nc3ccccc3n12,n,n,n,n,n
CN=C1SC(CC(=O)Nc2cccc(C(F)(F)F)c2)C(=O)N1C (configuration not stated),n,x,n,n,n
c1ccc(-c2noc(-c3ccc4c(c3)OCO4)n2)nc1,n,x,u,n,n
O=C(OCC(=O)N1CCc2ccccc2C1)c1cccc([N+](=O)[O-])c1,n,n,n,n,n
Cc1ccccc1C(=O)Nc1ccnn1C1CCN(C2CCSCC2)CC1,n,n,n,n,n
CCOC(=O)c1ccccc1NC(=O)COC(=O)C(CCSC)NC(=O)COc1ccccc1 (configuration not stated),x,n,x,n,x

# Source: PubChem BioAssay
